# Measurements from PMC7862700, “An all-to-all approach to the identification of sequence-specific readers for epigenetic DNA modifications on cytosine”.
# What was measured:
# Assay in all cases: DAPPL (digital affinity profiling via proximity ligation, sequencing); 10 mM Tris-HCl pH 7.5, 50 mM NaCl, 1 mM DTT, 4% glycerol, room temperature, 30 min; GST-TFs on glutathione beads, 16-mer random dsDNA library, 0.1% formaldehyde crosslink after washing; high values mean tight binding
# FLI1 = target: T1, FLI1 (Homo sapiens, UniProt Q01543 1-452); conditions: protein: recombinant; tags: N-terminal GST; dsDNA, one strand shown
# T1 sequence: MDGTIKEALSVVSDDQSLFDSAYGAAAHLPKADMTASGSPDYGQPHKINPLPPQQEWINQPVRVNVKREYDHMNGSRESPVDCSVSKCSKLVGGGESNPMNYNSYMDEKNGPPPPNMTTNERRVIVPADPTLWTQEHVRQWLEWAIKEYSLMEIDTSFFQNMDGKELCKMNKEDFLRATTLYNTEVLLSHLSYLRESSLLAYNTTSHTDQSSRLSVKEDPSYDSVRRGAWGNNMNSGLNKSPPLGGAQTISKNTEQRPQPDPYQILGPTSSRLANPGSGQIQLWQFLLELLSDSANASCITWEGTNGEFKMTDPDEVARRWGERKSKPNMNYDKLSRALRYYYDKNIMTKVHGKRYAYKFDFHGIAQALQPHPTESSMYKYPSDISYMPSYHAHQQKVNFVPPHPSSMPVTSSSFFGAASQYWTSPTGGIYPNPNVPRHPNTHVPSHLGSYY
# In short: (§1)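 The binding signal reported is, for every hexamer, its read frequency for a factor over its read frequency for the tag-only sample. Reads came from pools of yeast-expressed, GST-fused human transcription factors on glutathione beads, barcoded with DNA and mixed with that sample, which were incubated with 200 nmole of a random double-stranded 16-mer DNA library in Tris/NaCl/DTT/glycerol buffer at room temperature for 30 min. After washing, the pools were crosslinked with 0.1% formaldehyde, proximity-ligated with BsaI/T4 ligase for 1 h at 37 °C, PCR-amplified and sequenced on an Illumina NextSeq500.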
# ELK1 = target: T2, ELK1 (Homo sapiens, UniProt P19419 1-428); conditions: protein: recombinant; tags: N-terminal GST; dsDNA, one strand shown
# T2 sequence: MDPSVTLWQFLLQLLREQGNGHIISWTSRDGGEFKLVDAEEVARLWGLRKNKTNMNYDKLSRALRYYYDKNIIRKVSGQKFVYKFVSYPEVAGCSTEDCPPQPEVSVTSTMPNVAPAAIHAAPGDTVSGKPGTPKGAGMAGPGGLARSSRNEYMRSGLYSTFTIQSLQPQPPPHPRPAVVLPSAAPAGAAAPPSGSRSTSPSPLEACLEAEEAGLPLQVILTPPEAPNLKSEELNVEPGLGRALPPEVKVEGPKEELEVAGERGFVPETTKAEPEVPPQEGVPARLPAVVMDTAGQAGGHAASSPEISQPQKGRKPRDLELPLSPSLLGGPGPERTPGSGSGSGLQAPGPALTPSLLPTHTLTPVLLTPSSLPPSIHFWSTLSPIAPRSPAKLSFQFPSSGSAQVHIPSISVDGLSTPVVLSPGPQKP
# In short: as §1
# GABPA = target: T3, GABPA (Homo sapiens, UniProt Q06546 1-454); conditions: protein: recombinant; tags: N-terminal GST; dsDNA, one strand shown
# T3 sequence: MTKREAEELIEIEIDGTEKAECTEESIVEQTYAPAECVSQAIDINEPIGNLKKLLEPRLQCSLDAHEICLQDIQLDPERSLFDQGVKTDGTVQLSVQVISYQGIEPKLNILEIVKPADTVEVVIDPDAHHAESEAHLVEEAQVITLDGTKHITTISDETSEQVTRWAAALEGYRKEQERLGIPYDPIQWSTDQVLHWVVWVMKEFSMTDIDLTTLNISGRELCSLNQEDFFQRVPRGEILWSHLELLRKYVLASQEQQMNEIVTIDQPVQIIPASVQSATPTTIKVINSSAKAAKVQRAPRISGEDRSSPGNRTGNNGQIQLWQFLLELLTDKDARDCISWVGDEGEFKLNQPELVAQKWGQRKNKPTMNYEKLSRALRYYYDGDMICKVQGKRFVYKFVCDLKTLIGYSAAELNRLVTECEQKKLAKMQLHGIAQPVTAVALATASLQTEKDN
# In short: as §1
# ERG = target: T4, ERG (Homo sapiens, UniProt P11308 1-479); conditions: protein: recombinant; tags: N-terminal GST; dsDNA, one strand shown
# T4 sequence: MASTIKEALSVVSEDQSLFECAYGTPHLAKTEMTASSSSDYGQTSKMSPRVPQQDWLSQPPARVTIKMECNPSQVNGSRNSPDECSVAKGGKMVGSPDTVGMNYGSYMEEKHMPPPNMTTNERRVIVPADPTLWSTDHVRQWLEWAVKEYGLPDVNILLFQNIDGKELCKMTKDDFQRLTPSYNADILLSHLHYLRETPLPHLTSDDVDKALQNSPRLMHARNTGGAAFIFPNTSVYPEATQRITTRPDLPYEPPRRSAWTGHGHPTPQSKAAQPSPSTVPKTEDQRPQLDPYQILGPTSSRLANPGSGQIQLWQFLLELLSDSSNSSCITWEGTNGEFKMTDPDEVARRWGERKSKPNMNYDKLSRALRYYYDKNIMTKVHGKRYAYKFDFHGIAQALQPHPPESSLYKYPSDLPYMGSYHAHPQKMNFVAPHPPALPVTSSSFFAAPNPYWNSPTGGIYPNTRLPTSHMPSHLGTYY
# In short: as §1
# ELF1 = ELF1 (Homo sapiens, UniProt P32519 1-619); conditions: protein: recombinant; tags: N-terminal GST; dsDNA, one strand shown
# Chain of ELF1 (P32519 whole entry): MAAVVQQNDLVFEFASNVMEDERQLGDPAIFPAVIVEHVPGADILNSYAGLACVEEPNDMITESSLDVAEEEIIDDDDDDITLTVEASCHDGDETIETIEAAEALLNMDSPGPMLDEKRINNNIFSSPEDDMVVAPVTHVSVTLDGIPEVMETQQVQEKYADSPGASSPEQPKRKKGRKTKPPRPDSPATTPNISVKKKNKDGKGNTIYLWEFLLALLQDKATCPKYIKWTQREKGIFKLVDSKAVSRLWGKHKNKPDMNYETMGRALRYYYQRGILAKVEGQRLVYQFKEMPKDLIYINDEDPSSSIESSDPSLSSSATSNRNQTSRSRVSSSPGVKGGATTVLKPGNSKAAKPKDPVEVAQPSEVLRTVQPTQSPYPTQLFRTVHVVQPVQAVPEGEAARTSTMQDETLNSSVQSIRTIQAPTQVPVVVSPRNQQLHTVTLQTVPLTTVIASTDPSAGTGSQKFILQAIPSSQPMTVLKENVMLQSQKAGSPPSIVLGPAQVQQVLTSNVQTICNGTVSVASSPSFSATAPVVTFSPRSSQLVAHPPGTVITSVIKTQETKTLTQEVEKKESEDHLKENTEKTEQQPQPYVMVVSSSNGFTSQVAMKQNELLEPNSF
# In short: as §1
# EHF = target: T5, EHF (Homo sapiens, UniProt Q9NZC4 1-300); conditions: protein: recombinant; tags: N-terminal GST; dsDNA, one strand shown
# T5 sequence: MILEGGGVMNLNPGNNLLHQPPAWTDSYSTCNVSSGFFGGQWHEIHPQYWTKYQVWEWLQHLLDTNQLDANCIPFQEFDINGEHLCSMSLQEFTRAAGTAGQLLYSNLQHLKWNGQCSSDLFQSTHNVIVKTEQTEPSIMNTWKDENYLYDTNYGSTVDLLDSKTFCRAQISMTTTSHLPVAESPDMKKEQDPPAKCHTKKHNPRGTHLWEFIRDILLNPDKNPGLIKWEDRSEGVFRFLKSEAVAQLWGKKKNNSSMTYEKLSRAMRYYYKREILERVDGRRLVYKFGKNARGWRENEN
# In short: as §1
# SPI1 = SPI1 (Homo sapiens, UniProt P17947 1-270); conditions: protein: recombinant; tags: N-terminal GST; dsDNA, one strand shown
# In short: as §1
# SPIB = SPIB (Homo sapiens, UniProt Q01892 1-262); conditions: protein: recombinant; tags: N-terminal GST; dsDNA, one strand shown
# Chain of SPIB (Q01892 whole entry): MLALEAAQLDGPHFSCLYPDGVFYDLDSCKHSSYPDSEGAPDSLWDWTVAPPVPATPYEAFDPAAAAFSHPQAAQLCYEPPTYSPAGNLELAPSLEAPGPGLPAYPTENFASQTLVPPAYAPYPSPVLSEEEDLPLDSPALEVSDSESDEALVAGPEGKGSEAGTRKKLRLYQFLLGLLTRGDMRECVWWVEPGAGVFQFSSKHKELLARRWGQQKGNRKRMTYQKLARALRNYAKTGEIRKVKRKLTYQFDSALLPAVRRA
# In short: as §1
# ELK3 = target: T6, ELK3 (Homo sapiens, UniProt P41970 1-407); conditions: protein: recombinant; tags: N-terminal GST; dsDNA, one strand shown
# T6 sequence: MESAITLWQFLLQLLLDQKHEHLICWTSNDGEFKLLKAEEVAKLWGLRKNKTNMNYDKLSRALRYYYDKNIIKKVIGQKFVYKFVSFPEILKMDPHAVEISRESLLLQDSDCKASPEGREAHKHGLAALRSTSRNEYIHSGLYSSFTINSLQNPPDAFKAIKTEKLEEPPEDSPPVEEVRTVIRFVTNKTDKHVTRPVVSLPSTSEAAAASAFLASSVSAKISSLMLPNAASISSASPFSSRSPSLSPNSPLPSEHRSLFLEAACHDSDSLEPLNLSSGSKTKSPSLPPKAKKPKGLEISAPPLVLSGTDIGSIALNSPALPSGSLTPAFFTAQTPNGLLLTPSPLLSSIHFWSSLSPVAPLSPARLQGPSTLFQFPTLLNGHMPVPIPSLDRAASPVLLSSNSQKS
# In short: as §1
# FEV = target: T7, FEV (Homo sapiens, UniProt Q99581 1-238); conditions: protein: recombinant; tags: N-terminal GST; dsDNA, one strand shown
# T7 sequence: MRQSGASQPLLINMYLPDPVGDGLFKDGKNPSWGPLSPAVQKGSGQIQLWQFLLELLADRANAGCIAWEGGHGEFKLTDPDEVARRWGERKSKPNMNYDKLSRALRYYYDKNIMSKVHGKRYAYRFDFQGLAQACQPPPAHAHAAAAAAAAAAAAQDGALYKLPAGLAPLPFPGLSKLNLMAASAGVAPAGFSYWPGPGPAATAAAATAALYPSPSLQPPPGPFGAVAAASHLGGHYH
# In short: as §1
# ETV5 = ETV5 (Homo sapiens, UniProt P41161 1-510); conditions: protein: recombinant; tags: N-terminal GST; dsDNA, one strand shown
# Chain of ETV5 (P41161 whole entry): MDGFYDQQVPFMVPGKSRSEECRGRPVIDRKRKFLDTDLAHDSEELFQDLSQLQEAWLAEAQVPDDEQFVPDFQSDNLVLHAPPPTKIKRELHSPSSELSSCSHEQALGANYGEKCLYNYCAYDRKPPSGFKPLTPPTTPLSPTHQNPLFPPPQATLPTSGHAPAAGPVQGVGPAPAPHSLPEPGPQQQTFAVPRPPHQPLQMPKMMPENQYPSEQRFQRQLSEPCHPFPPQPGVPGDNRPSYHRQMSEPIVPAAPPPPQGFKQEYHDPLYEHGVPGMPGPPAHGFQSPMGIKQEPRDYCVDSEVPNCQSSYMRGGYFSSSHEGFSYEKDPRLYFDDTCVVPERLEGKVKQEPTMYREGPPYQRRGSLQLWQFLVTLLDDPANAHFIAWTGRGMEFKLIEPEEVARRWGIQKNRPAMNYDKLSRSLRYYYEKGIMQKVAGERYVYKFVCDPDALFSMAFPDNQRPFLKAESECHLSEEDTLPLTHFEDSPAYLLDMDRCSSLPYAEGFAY
# In short: as §1
# HSF1 = HSF1 (Homo sapiens, UniProt Q00613 1-529); conditions: protein: recombinant; tags: N-terminal GST; chain copies: 3; dsDNA, one strand shown
# Chain of HSF1 (Q00613 whole entry): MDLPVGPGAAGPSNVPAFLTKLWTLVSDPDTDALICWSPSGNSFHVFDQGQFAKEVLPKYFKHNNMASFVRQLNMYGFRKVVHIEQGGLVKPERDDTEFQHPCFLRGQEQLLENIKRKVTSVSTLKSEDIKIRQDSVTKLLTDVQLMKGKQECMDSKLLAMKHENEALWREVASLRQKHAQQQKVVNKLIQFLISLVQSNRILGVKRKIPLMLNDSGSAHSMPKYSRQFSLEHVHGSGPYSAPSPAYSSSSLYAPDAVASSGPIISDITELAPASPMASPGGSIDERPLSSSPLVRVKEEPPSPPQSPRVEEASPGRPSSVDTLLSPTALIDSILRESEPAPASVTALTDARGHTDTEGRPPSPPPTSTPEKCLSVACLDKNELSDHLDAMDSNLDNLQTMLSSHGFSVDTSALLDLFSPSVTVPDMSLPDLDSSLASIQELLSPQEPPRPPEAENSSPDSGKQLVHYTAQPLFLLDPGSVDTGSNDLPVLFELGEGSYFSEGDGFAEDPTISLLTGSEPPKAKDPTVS
# In short: as §1
# SPIC = target: T8, SPIC (Homo sapiens, UniProt Q8N5J4 1-248); conditions: protein: recombinant; tags: N-terminal GST; dsDNA, one strand shown
# T8 sequence: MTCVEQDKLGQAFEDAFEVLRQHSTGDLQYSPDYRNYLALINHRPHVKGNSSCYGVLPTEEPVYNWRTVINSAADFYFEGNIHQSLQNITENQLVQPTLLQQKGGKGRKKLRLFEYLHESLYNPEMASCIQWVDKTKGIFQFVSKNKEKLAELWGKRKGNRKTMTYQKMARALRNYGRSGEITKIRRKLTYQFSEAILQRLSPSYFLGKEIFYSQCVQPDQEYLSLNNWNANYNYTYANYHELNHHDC
# In short: as §1
# ELF4 = ELF4 (Homo sapiens, UniProt Q99607 1-663); conditions: protein: recombinant; tags: N-terminal GST; dsDNA, one strand shown
# Chain of ELF4 (Q99607 whole entry): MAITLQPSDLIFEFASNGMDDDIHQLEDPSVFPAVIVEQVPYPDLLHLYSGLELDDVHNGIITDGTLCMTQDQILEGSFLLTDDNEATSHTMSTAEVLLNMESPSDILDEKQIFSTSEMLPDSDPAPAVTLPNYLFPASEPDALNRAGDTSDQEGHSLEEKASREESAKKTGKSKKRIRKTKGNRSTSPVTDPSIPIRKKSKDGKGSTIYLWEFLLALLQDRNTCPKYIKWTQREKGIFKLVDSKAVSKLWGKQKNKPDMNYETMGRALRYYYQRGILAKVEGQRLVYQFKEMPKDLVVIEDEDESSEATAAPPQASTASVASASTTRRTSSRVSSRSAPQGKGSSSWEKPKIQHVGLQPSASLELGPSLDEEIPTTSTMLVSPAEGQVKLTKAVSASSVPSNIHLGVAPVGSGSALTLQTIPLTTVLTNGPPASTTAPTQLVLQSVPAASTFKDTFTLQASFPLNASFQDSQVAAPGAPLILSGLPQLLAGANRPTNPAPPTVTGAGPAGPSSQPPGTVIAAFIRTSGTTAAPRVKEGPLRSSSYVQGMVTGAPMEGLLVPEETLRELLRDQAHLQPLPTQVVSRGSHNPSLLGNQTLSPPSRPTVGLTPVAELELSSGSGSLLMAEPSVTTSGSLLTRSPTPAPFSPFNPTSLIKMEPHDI
# In short: as §1
# ELK4 = target: T9, ELK4 (Homo sapiens, UniProt P28324-2 1-405); conditions: protein: recombinant; tags: N-terminal GST; dsDNA, one strand shown
# T9 sequence: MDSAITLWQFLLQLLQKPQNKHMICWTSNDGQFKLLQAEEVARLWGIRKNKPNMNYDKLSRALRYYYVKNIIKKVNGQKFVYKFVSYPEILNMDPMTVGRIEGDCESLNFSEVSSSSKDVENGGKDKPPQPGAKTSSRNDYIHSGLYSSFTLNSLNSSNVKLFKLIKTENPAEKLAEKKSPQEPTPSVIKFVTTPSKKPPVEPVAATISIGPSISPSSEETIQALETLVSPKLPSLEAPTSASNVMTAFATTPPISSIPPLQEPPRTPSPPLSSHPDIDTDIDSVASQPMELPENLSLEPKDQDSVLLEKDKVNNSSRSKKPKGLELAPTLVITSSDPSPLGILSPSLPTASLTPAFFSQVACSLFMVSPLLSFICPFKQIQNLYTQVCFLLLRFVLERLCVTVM
# In short: as §1
# ETV2 = target: T10, ETV2 (Homo sapiens, UniProt O00321 1-342); conditions: protein: recombinant; tags: N-terminal GST; dsDNA, one strand shown
# T10 sequence: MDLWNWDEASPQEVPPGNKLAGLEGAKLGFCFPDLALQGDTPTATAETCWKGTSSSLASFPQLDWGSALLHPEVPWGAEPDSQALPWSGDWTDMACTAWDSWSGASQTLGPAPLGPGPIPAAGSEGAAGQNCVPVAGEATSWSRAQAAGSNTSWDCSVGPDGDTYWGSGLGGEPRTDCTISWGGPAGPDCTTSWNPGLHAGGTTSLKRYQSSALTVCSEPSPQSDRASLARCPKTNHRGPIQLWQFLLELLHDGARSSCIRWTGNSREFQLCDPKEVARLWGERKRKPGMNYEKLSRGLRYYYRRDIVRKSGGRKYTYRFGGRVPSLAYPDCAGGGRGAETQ
# In short: as §1
# ELF3 = target: T11, ELF3 (Homo sapiens, UniProt P78545 1-371); conditions: protein: recombinant; tags: N-terminal GST; dsDNA, one strand shown
# T11 sequence: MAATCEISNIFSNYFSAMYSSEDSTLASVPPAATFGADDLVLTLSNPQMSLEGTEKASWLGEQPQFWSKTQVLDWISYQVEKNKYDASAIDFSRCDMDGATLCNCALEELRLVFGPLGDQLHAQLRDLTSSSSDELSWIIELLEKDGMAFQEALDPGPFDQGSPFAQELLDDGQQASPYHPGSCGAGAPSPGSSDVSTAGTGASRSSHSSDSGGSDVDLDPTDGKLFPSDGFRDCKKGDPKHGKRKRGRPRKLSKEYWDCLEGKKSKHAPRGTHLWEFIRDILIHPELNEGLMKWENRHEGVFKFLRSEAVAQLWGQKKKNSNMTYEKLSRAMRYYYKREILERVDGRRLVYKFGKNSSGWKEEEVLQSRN
# In short: as §1
# ETV1 = ETV1 (Homo sapiens, UniProt P50549 1-477); conditions: protein: recombinant; tags: N-terminal GST; dsDNA, one strand shown
# Chain of ETV1 (P50549 whole entry): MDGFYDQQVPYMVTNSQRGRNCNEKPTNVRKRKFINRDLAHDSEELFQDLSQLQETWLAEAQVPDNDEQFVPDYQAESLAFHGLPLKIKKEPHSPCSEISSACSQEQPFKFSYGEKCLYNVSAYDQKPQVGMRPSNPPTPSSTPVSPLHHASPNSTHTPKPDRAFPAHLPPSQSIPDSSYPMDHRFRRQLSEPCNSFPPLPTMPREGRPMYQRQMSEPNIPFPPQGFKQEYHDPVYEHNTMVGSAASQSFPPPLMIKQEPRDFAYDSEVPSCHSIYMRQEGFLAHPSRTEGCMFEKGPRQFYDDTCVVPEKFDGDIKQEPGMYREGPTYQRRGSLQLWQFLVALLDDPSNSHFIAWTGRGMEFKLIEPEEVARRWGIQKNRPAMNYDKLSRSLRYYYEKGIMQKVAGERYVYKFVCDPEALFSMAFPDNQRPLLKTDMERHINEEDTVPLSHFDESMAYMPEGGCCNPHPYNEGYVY
# In short: as §1
sequence,measurement,setting,value
CTGCCA,binding signal,FLI1,"1.18 fold enrichment (6-mer frequency, TF over GST control)"
same,binding signal,ELK1,"1.17 fold enrichment (6-mer frequency, TF over GST control)"
same,binding signal,GABPA,"1.24 fold enrichment (6-mer frequency, TF over GST control)"
same,binding signal,ERG,"1.23 fold enrichment (6-mer frequency, TF over GST control)"
same,binding signal,ELF1,"1.23 fold enrichment (6-mer frequency, TF over GST control)"
same,binding signal,EHF,"1.18 fold enrichment (6-mer frequency, TF over GST control)"
same,binding signal,SPI1,"1.24 fold enrichment (6-mer frequency, TF over GST control)"
same,binding signal,SPIB,"1.28 fold enrichment (6-mer frequency, TF over GST control)"
same,binding signal,ELK3,"1.08 fold enrichment (6-mer frequency, TF over GST control)"
same,binding signal,FEV,"1.24 fold enrichment (6-mer frequency, TF over GST control)"
same,binding signal,ETV5,"1.15 fold enrichment (6-mer frequency, TF over GST control)"
same,binding signal,HSF1,"1 fold enrichment (6-mer frequency, TF over GST control)"
same,binding signal,SPIC,"1.18 fold enrichment (6-mer frequency, TF over GST control)"
same,binding signal,ELF4,"1.25 fold enrichment (6-mer frequency, TF over GST control)"
same,binding signal,ELK4,"1.33 fold enrichment (6-mer frequency, TF over GST control)"
same,binding signal,ETV2,"1.03 fold enrichment (6-mer frequency, TF over GST control)"
same,binding signal,ELF3,"1.22 fold enrichment (6-mer frequency, TF over GST control)"
same,binding signal,ETV1,"1.17 fold enrichment (6-mer frequency, TF over GST control)"
